Records with an inconclusive call do not appear. A number with no mark means an inactive call. Active and inactive are the calls of the source. Calls follow the shape of the dose curve; as a rule, active = well fitted curve in the direction sought with a large enough effect; inconclusive = small, poorly fitted or top-dose-only effect, or another doubt; inactive = no such curve, though single readings can be large; an effect the other way counts as inactive or inconclusive.
Experiment: Confirmatory screen NINDS Rhodamine qHTS for Zika virus inhibitors (AID 1347161); also: nearly all actives have a fitted effect of over 60% in size; also: potency is read from the fitted curve at half-maximal effect;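 as to activity change, negative = inhibition: purified Zika NS2B-NS3 protease with linked NS2B cofactor domain and Rhodamine110 peptide substrate; plate controls were no-inhibitor control for no effect and no-enzyme control for full effect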
Settings: purified enzyme assay, Rhodamine110 substrate fluorescence, 15 min; series mostly up to 64.7 µM; activity change, negative = inhibition: at the top concentration
In short: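 Each compound, titrated, sat 15 min with 25 nM linked protease before 1.5 microM Rhodamine110 substrate went in. Fluorescence gain over the next 15 min, in pH 8.0 Tris with Tween 20, gave Hill-fitted curves.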

Row | SMILES | Potency | activity change, negative = inhibition
1 | O=C(O)Cn1c(C(=O)Nc2nc(-c3ccccc3Cl)cs2)cc2ccccc21 | 3.93 µM (active) | –
2 | COc1ccccc1Oc1c(NS(=O)(=O)c2ccc(C(C)(C)C)cc2)nc(-c2ncccn2)nc1OCCO | – | -25.3% [at 114 µM]
3 | CN1C[C@@H]2C[C@H]1CN2c1cc2c(cc1F)c(=O)c(C(=O)O)cn2C1CC1 | – | -30.5%
4 | O=C(O)[C@@H]1[C@H]2C[C@H]3c4[nH]c5ccccc5c4CCN3C[C@@H]2CC[C@@H]1O | 12.4 µM (active) | –

Experiment: Vero cells viability qHTS for Zika virus inhibitors (AID 1347167); also: % is scaled to controls: 0 for no effect and ±100 for the full control effect
Settings: cytotoxicity counter-screen (Zika); series mostly up to 45.9 µM; activity change, negative = cytotoxicity: at the top concentration
In short: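 Cells seeded at 2.5 x 10^5 cells/mL in DMEM with 4% FBS and attached overnight at 37 degrees C, then exposed to compound for 24 to 48 hours. Viability read as ATP content by CellTiter Glo luminescence.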

Row | SMILES | activity change, negative = cytotoxicity
5 | O=C(O)Cn1c(C(=O)Nc2nc(-c3ccccc3Cl)cs2)cc2ccccc21 | -3.62%
6 | CN1C[C@@H]2C[C@H]1CN2c1cc2c(cc1F)c(=O)c(C(=O)O)cn2C1CC1 | -6.91% [at 26.9 µM]
7 | O=C(O)[C@@H]1[C@H]2C[C@H]3c4[nH]c5ccccc5c4CCN3C[C@@H]2CC[C@@H]1O | -3.61%

Source: PubChem BioAssay (NCATS)
